Experimental data reported in ChEMBL document CHEMBL4513146, “CO-ADD screening of Karazin Kharkiv National University (Ukraine) compounds”.
Measured potencies and affinities stand elsewhere.

Experiments:
[1] = test system: Klebsiella pneumoniae; details: Concentration 32 ug.mL-1;; ASSAY_TEST Inhibition of Bacterial Growth; detection method Absorption (OD600); MEDIA CAMHB; plate type 384well; NBS; CORNING #3640; time 18 hr
[2] = test system: Candida albicans; details: Concentration 32 ug.mL-1; ASSAY_TEST Inhibition of Fungal Growth; detection method Absorption (OD530)
[3] = test system: Cryptococcus neoformans; details: Concentration 32 ug.mL-1; ASSAY_TEST Inhibition of Fungal Growth; detection method Resazurin; Absorption (OD600-OD570); plate type 384well; NBS; CORNING #3640

O=C(Cn1nc2c3cc(F)ccc3ncn2c1=O)Nc1ccc2c(c1)OCO2
Inhibition [1]: 1.07% | Inhibition [2]: 3.33% | Inhibition [3]: -3.11%

Cc1cccc(C)c1NC(=O)Cn1nc2c(N3CCSCC3)nc3ccccc3n2c1=O
Inhibition [1]: 7.3% | Inhibition [2]: 2.93% | Inhibition [3]: -23.14%

COc1ccc(NC(=O)Cn2nc3c(Sc4ccccc4)nccn3c2=O)cc1Cl
Inhibition [1]: -2.59% | Inhibition [2]: 0.73% | Inhibition [3]: 2.33%

CCc1nnc2ccc(S(=O)(=O)N(Cc3cccc(OC)c3)c3cccc(F)c3)cn12
Inhibition [1]: 10.63% | Inhibition [2]: 2.06% | Inhibition [3]: -7.44%

Cc1c(Cl)cccc1NC(=O)Cn1nc2c(N3CCOCC3)nc3ccccc3n2c1=O
Inhibition [1]: 9.14% | Inhibition [2]: 0.17% | Inhibition [3]: -24%

COc1ccccc1-n1ccn2c(SCC(=O)N3CCN(c4ccccc4F)CC3)nnc2c1=O
Inhibition [1]: 14.09% | Inhibition [2]: 3.15% | Inhibition [3]: -10.82%

COC(=O)c1ccc(NC(=O)Cn2nc3ccc(C(=O)NCc4ccccc4)cn3c2=O)cc1
Inhibition [1]: 7.68% | Inhibition [2]: 0.61% | Inhibition [3]: -23.41%

CCc1ccccc1NC(=O)Cn1nc2c(Sc3ccc(C)cc3C)nccn2c1=O
Inhibition [1]: 5.69% | Inhibition [2]: 0.47% | Inhibition [3]: -23.87%

Cc1cc2nn(CC(=O)NCc3ccco3)c(=O)n2c(Nc2ccc(C)c(F)c2)n1
Inhibition [1]: 7.94% | Inhibition [2]: 7.51% | Inhibition [3]: -7.03%

COc1ccccc1Cn1c(=O)c2sccc2n2c(=O)n(Cc3cccc(Br)c3)nc12
Inhibition [1]: 0.7% | Inhibition [2]: -0.62% | Inhibition [3]: -14.71%

COC(=O)c1ccc(NC(=O)Cn2nc3ccc(SCc4ccc(Cl)cc4)nn3c2=O)cc1
Inhibition [1]: 3.21% | Inhibition [2]: 46.24% | Inhibition [3]: -5.53%

Cc1ccc(-c2cc3c4nn(CC(=O)Nc5ccc(Br)cc5)c(=O)n4ccn3n2)cc1C
Inhibition [1]: -3.52% | Inhibition [2]: 9.45% | Inhibition [3]: -8.46%

O=C(CSc1nnc2c(=O)n(-c3ccccc3)ccn12)Nc1cc(F)ccc1F
Inhibition [1]: -0.92% | Inhibition [2]: 1.57% | Inhibition [3]: -15%

O=C(Cn1nc2c(Sc3ccccc3)nccn2c1=O)Nc1ccc(Br)cc1F
Inhibition [1]: 9.23% | Inhibition [2]: 5.59% | Inhibition [3]: -9.93%

CCOc1ccc(NC(=O)Cn2nc3ccc(-c4ccccc4)nn3c2=O)cc1
Inhibition [1]: 6.87% | Inhibition [2]: 4.93% | Inhibition [3]: -6.8%

CCCCN(CC)C(=O)CSc1nnc2c(=O)n(Cc3ccccc3F)ccn12
Inhibition [1]: 7.9% | Inhibition [2]: 2.5% | Inhibition [3]: -19.25%

Cc1ccc(Cl)cc1NC(=O)CSc1nc2ccccc2n2c(C)nnc12
Inhibition [1]: 2.82% | Inhibition [2]: 5.91% | Inhibition [3]: -21.14%

Cc1nnc2ccc(S(=O)(=O)N(Cc3ccccc3)c3cccc(F)c3)cn12
Inhibition [1]: 4.18% | Inhibition [2]: 2.53% | Inhibition [3]: -9.94%

COc1cccc(-c2nc(CSc3nc4ccccc4n4c(C)nnc34)c(C)o2)c1OC
Inhibition [1]: 8.41% | Inhibition [2]: 0.37% | Inhibition [3]: -19.84%

CCc1nnc2c(S(=O)(=O)N(Cc3cccc(F)c3)c3ccccc3)cccn12
Inhibition [1]: 10.23% | Inhibition [2]: 3.58% | Inhibition [3]: -7.54%

CC(C)CCNC(=O)Cn1nc2n(Cc3ccco3)c(=O)c3sccc3n2c1=O
Inhibition [1]: 8.27% | Inhibition [2]: 3.16% | Inhibition [3]: -8.69%

COc1ccc(-c2cc3c4nn(CC(=O)Nc5cc(C)ccc5OC)c(=O)n4ccn3n2)cc1
Inhibition [1]: 8.5% | Inhibition [2]: 13.11% | Inhibition [3]: -15.79%

COc1ccc(NC(=O)Cn2nc3ccc(SC4CCCCC4)nn3c2=O)c(OC)c1
Inhibition [1]: 4.32% | Inhibition [2]: -0.43% | Inhibition [3]: -25.29%

CC(C)Cn1c(=O)c2sccc2n2c(=O)n(CC(=O)NC(C)(C)C)nc12
Inhibition [1]: 2.39% | Inhibition [2]: -0.9% | Inhibition [3]: -15.87%

COc1ccc(NC(=O)Cn2nc3nc(N4CCOCC4)ccn3c2=O)cc1F
Inhibition [1]: 8.85% | Inhibition [2]: 5.37% | Inhibition [3]: -8.95%

COc1cccc(-n2ccn3c(SCc4ccc(Cl)cc4)nnc3c2=O)c1
Inhibition [1]: 9.45% | Inhibition [2]: 2.03% | Inhibition [3]: -6.31%

Cc1nnc2c(S(=O)(=O)N(Cc3cccc(F)c3)c3cccc(F)c3)cccn12
Inhibition [1]: 14.45% | Inhibition [2]: 2.41% | Inhibition [3]: -6.64%

CCc1nnc2c(S(=O)(=O)N(Cc3cccc(F)c3)c3ccc(C)c(C)c3)cccn12
Inhibition [1]: 12.58% | Inhibition [2]: 3.78% | Inhibition [3]: -9.15%

CCCCOc1ccc(-c2cc3c4nnc(SCC(=O)Nc5ccccc5F)n4ccn3n2)cc1
Inhibition [1]: -0.1% | Inhibition [2]: 7.26% | Inhibition [3]: -10.98%

COc1ccccc1NC(=O)Cn1nc2c3cc(-c4ccc(Cl)cc4)nn3ccn2c1=O
Inhibition [1]: 7.17% | Inhibition [2]: 8.08% | Inhibition [3]: -18.6%

CCCN(C)c1nccn2c(=O)n(CC(=O)Nc3ccc(F)cc3)nc12
Inhibition [1]: 16.44% | Inhibition [2]: 1.98% | Inhibition [3]: -8.83%

O=c1c2nnc(SCc3ccccc3Cl)n2ccn1-c1ccc(F)cc1
Inhibition [1]: 8% | Inhibition [2]: 2.71% | Inhibition [3]: -9%

O=S(=O)(c1cccn2cnnc12)N(Cc1cccc(F)c1)c1cccc(Cl)c1
Inhibition [1]: 2.34% | Inhibition [2]: 1.27% | Inhibition [3]: -7.2%

CC(C)Sc1ccc2nn(CC(=O)Nc3ccc(Br)cc3F)c(=O)n2n1
Inhibition [1]: 15.2% | Inhibition [2]: -0.59% | Inhibition [3]: -7.06%

CCCc1nnc2c(=O)n(CC(=O)Nc3cccc(C(C)=O)c3)c3ccccc3n12
Inhibition [1]: -4.73% | Inhibition [2]: 6.89% | Inhibition [3]: -25.21%

CCc1nnc2c(SCC(=O)Nc3ccc(Cl)cc3)nc3ccccc3n12
Inhibition [1]: 3.4% | Inhibition [2]: 9.64% | Inhibition [3]: -3.51%

COc1ccc(NC(=O)C(C)Sc2nnc3c(=O)n(-c4ccc(C)c(C)c4)ccn23)cc1 (stereo not given)
Inhibition [1]: 12.32% | Inhibition [2]: -1.2% | Inhibition [3]: -9%

COc1cccc(-n2ccn3c(SCC(=O)Nc4ccccc4F)nnc3c2=O)c1
Inhibition [1]: 7.91% | Inhibition [2]: 2.83% | Inhibition [3]: -12.13%

Cc1ccc(NC(=O)Cn2nc3c(N4CCOCC4)nc4ccccc4n3c2=O)cc1C
Inhibition [1]: 11.25% | Inhibition [2]: -0.6% | Inhibition [3]: -25.03%

COC(=O)c1ccc(CN(c2ccc(C)cc2)S(=O)(=O)c2ccc3nnc(C)n3c2)o1
Inhibition [1]: 8.84% | Inhibition [2]: 0.1% | Inhibition [3]: -13.09%

Cc1cccc(C)c1NC(=O)Cn1nc2c(Sc3cccc(F)c3)nccn2c1=O
Inhibition [1]: 4.53% | Inhibition [2]: -1.35% | Inhibition [3]: -4.17%

COc1ccc(NC(=O)c2ccc3nn(CC(=O)Nc4ccc5c(c4)OCCO5)c(=O)n3c2)cc1
Inhibition [1]: 2.24% | Inhibition [2]: 1.62% | Inhibition [3]: -23.54%

Cc1ccc(Oc2nccn3c(=O)n(CC(=O)Nc4ccccc4C(F)(F)F)nc23)cc1
Inhibition [1]: 6.49% | Inhibition [2]: 0.6% | Inhibition [3]: -7.72%

O=C(CSc1nnc2c(=O)n(-c3ccccc3)ccn12)Nc1cccc(F)c1
Inhibition [1]: 2% | Inhibition [2]: 7.33% | Inhibition [3]: -21.7%

O=C(Cn1nc2ccc(Sc3cccc(F)c3)nn2c1=O)Nc1ccc2c(c1)OCCO2
Inhibition [1]: 12.38% | Inhibition [2]: -0.05% | Inhibition [3]: -8.22%
